Sampled rows, rich in hits. Any-hit rate of the full collection: about 5.5%.
CBFb RUNX1 block: qHTS Assay for Compounds Blocking the Interaction Between CBF-beta and RUNX1 for the Treatment of Acute Myeloid Leukemia. AlphaScreen CBFb-His/RUNX1-biotin binding, biochemical. Potency, µM (highest dose often 59.8 µM), without a hit: at the highest dose activity, negative = inhibition, usual class: inhibitors. 230,000 tested, under 10 active. AID 1477, 2009. Runt-related transcription factor 1 (Homo sapiens) + Core-binding factor subunit beta …; further: % of control where 0% means no effect
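Inhibition was taken as any reduction in AlphaScreen signal from the CBF-beta–RUNX1 pair (His and biotin tags, 30 nM each), measured after compound (15 min) and bead (90 min) incubations at room temperature.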
RORg inh: qHTS for inhibitors of ROR gamma transcriptional activity; Nuclear receptor ROR-gamma (Mus musculus), P51450; Drosophila S2 Gal4-RORgamma UAS-luciferase reporter, 20 h; Potency, µM (top dose mostly 53.6 µM), without a hit: at the top dose activity change, negative = inhibition, most hits filed as inhibitors; 310,000 tested, 5.4% active; AID 2551, 2010; further: potency means the concentration at half of the fitted maximal effect; on the % scale 0 is the no-effect control and ±100 the full control effect; nearly all actives have a fitted effect of over 60% in size
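A Gal4/UAS one-hybrid system in insect cells: metallothionein-promoter Gal4–ROR gamma fusion plus Photinus luciferase reporter. Copper sulfate 700 uM final, 20 hr ambient incubation, luminescent detection after 10 min with reagent.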
Gal4-VP16 FLuc: VP16 counterscreen qHTS for inhibitors of ROR gamma transcriptional activity; 310,000 tested, 3.5% active; Potency, µM (series often up to 53.6 µM), for inactives: at the top dose activity, negative = inhibition, hits mostly inhibitors; Drosophila S2 Gal4-VP16 UAS-luciferase, luminescence, 20 h;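 further: Gal4-VP16 expression switched on by copper sulfate through the metallothionein promoter; potency means the concentration at half of the fitted maximal effect; on the % scale 0 is the no-effect control and ±100 the full control effect; nearly all actives have a fitted effect of over 50% in size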
Six1-Eya2 blk: qHTS Assay for Inhibitors of the Six1/Eya2 Interaction; AlphaScreen GST-Six1/His-Eya2 binding, biochemical; active compounds read low; activity change, % (concentration not given with the values); 360,000 tested, 0.56% active; in the data active means activity change below about -65%; inconclusive means mostly about -30% to -63%; further: on the % scale 0 is the no-effect control and ±100 the full control effect
Target sequence (O00167 whole entry, looked up): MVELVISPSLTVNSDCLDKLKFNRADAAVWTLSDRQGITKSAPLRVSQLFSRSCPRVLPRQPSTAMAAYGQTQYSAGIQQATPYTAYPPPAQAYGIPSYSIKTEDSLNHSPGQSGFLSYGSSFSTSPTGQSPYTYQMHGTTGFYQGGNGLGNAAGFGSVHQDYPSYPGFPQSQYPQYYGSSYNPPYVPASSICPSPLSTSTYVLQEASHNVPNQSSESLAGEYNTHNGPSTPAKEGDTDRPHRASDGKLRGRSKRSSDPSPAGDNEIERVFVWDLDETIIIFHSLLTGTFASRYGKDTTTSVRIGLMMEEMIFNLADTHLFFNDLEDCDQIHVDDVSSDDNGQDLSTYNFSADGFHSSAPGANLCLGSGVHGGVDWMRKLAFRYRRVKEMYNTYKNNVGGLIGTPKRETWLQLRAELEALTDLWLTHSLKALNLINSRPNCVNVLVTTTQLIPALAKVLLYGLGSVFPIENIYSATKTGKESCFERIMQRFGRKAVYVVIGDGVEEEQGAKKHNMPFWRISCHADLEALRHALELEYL
Target sequence (Q15475 whole entry, looked up): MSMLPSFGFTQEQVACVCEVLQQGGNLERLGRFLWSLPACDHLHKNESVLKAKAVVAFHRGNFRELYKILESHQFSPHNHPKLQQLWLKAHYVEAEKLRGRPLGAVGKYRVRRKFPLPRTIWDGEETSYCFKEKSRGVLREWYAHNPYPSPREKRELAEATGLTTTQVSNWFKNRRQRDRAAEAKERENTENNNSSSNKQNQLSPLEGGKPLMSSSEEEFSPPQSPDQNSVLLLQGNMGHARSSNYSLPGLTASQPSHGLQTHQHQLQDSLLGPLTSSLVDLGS
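Compounds are tested against tagged Six1 and Eya2 proteins bridged by glutathione donor and nickel acceptor beads; after a one-hour incubation at 37 °C without light, AlphaScreen emission is recorded.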
CtBP-E1A inh: qHTS Assay for Inhibitors of the CtBP/E1A Interaction. CtBP / adenovirus E1A interaction (AlphaScreen). AlphaScreen GST-E1A/His-CtBP binding, 1536-well; active compounds read low. activity change, % (test concentration not listed). 340,000 tested, 0.49% active. AID 651724, 2012; in the data active means activity change below about -65%; inconclusive means mostly about -30% to -63%; further: on the % scale 0 is the no-effect control and ±100 the full control effect
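Homogeneous bead-based format: GST-tagged E1A captured on glutathione donor beads, His-tagged CtBP on nickel acceptor beads; compounds precede bead addition by 2 h at 37 °C.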
MBNL1-CUG inh: qHTS Assay for Inhibitors of MBNL1-poly(CUG) RNA binding; AID 2675, 2010; 280,000 tested, 0.036% active; TR-FRET MBNL1-His/biotin-(CUG)12 binding, 665/545 ratio; Muscleblind-like protein 1 (Homo sapiens), Q9NR56; Potency, µM (highest dose often 57.5 µM), inactives show at the top dose activity change, negative = inhibition, hits mostly inhibitors; active means well fitted inhibition curve with a large enough effect in the signal ratio, with a control signal flat, not every such curve was filed as active; inconclusive means small, poorly fitted or top-dose-only effect, or effect the other way, or a change in a side signal; inactive means no such curve, though single readings can be large or run the other way; the % refers to the signal ratio; further: potency means the concentration at half of the fitted maximal effect; on the % scale 0 is the no-effect control and ±100 the full control effect
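Compound titration spanned 92 nM–58 uM against the MBNL1-His/biotin-(CUG)12 complex. After 60 min at room temperature with 5 nM streptavidin-XL665 and 0.055 ng/ul terbium anti-His, ratiometric 665/545 nm emission (Ex 340 nm) normalized to controls.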
* = called active by the depositor; ? = inconclusive; . = not tested or not shown; [ ] = another dose, or the depositor's remark. Unless noted, the call rests on the fitted dose curve; in most records, active means well fitted curve in the direction sought with a large enough effect; inconclusive means small, poorly fitted or top-dose-only effect, or another doubt; inactive means no such curve, though single readings can be large; an effect the other way counts as inactive or inconclusive.

SMILES	CBFb RUNX1 block	RORg inh	Gal4-VP16 FLuc	Six1-Eya2 blk	CtBP-E1A inh	MBNL1-CUG inh
Cc1ccc(S(=O)(=O)Nc2cnn(-c3ccccc3)c(=O)c2Cl)cc1	0.4%	-44.0%	-24.9%	21.8	3.8	1.6%
C/C(=N\Nc1ncc(Cl)cc1Cl)c1ccccn1	?	0.708µM*	14.1µM*	-86.9*	-66.2*	-2.3%
COc1cc(/C=N/NC(=O)CNC(=O)c2ccco2)ccc1O	3.5%	0.8%	-8.5%	3.5	13.7	9.9%
CCOc1ccc(S(=O)(=O)Nc2ccc(F)cc2)c(C)c1C	-14.2%	?	17.8µM*	3.8	-2.9	-1.2%
N#CC(C#N)=Cc1ccc(OC(=O)c2ccccn2)cc1	.	12.6µM*	-25.1%	-67.7*	?	2.7%
COC(=O)[C@@]1(Cc2ccc(OC)cc2)[C@H]2c3cc(C(=O)N(C)C)n(CCc4c[nH]c5ccc(O)cc45)c3C[C@H]2CN1C(=O)c1ccccc1	0.6%	28.1%	14.0%	.	.	.
CCN(CC)CCCn1c(=S)[nH]c2ccc(Cl)cc2c1=O	2.4%	11.2µM*	?	-1.8	-1.5	?
Cc1nn(C)c(Nc2ccc(Br)cc2)c1Br	-0.9%	?	11.2µM*	4.8	-1.5	-5.2%
O=C(c1ccncc1)N(Cc1ccccc1)Cc1nc2ccccc2c(=O)[nH]1	-11.6%	?	-6.1%	-2.2	6.1	3.3%
CCOCCn1c(COc2ccc(C)cc2)nc2ccccc21	6.5%	?	5.2%	1.0	3.7	-7.8%[11.5 µM]
Cc1ccccc1C(=O)NNC1=NCCC1	-1.6%	12.6µM*	14.1µM*	4.1	-0.7	-3.8%
S=c1[nH]nc(-c2ccccn2)n1/N=C/c1ccc(Cl)cc1	-10.9%	12.6µM*	-19.1%	-74.6*	?	.
COCCNc1nc(C)nc2c1nc(-c1ccccc1)n2CCN1CCCC1	8.3%	-8.8%	-10.7%	.	.	.
COc1ccc(CCNC(=S)Nc2ccc(C)cc2C)cc1	-9.2%	3.98µM*	7.08µM*	-9.9	-2.3	-12.2%
CCOC(=O)C1(C)CCCN1C(=O)c1cccc(F)c1 (centres undefined)	.	.	.	27.2	0.0	.
COc1cccc(C(=O)C(=O)c2cccc(OC)c2OC)c1OC	.	.	.	8.2	6.3	.
C[n+]1c(/C=C/c2ccc(O)cc2)ccc2ccccc21	.	5.9%	-4.4%	0.9	0.0	?
C/C(=N/NC(=O)CNC(=O)c1ccco1)c1ccco1	.	-7.2%	-1.9%	0.6	0.7	6.4%
O=C1NC[C@@H](CCCCN2C[C@H](Cc3ccc(O)cc3)N(CCC3CCCCC3)C(=O)C2=O)N(CCc2ccc(O)cc2)C1=O	.	.	.	-23.0	0.9	.
O=[N+]([O-])c1ccc(Cl)c(/C=N/n2c(-c3ccncc3)n[nH]c2=S)c1	-0.2%	-6.0%	3.9%	-78.9*	-72.9*	?
COc1ccc(CNC(=O)c2ccc(Cn3nc(C)cc3C)o2)cc1	.	-25.3%	-8.3%	1.7	4.2	-1.3%
CC1(C)CC(=O)C=C(c2ccc3ccccc3c2)C1	.	.	.	10.3	-22.1	.
NC(=S)N/N=C1\CCOc2ccc(F)cc21	13.1%	5.01µM*	22.4µM*	-4.7	-10.4	?
CCOC(=O)C1=CCN(S(=O)(=O)c2ccc(Cl)cc2)C1c1cccc(C)c1 (centres undefined)	.	.	.	0.7	4.1	.
CCCN1C(=O)/C(=C/c2ccc3c(c2)OCO3)NC1=S	-9.9%	8.91µM*	?	-2.9	-10.9	25.6%
SMILES	CBFb RUNX1 block	RORg inh	Gal4-VP16 FLuc	Six1-Eya2 blk	CtBP-E1A inh	MBNL1-CUG inh
Cc1ccc(S(=O)(=O)NC(=S)c2ccccc2)cc1	.	.	.	-4.4	2.0	.
CCCCN(C(=O)CCCc1nc2ccccc2c(=O)[nH]1)c1c(N)n(CC(C)C)c(=O)[nH]c1=O	.	.	.	-1.5	.	.
Cc1cccc(C)c1NC(=O)CNC(=O)c1ccc(N2CCCC2)c([N+](=O)[O-])c1	.	.	.	-4.6	-3.5	.
Cc1ccc(C(C)NC(=S)NC2CCCCC2)c(C)c1 (centres undefined)	.	3.16µM*	3.55µM*	-9.3	-3.8	-6.3%
CN1C(=O)/C(=C/c2cn(CC(=O)N3CCCCC3)c3ccccc23)NC1=S	.	11.2µM*	?	6.7	13.5	?
O=C(N/N=C/c1ccc(OC(F)F)cc1)c1ccc(CSc2nc3ccccc3[nH]2)cc1	-2.1%	20.2%	-2.0%	-0.9	-6.0	.
COc1ccc(N2CCN(C(CNC(=O)CC(C)(C)C)c3ccc4c(c3)OCO4)CC2)cc1 (centres undefined)	.	9.8%	-3.4%	-8.0	-6.2	-4.7%
COc1cccc(C=NNC(=O)c2ccncc2)c1O	.	.	.	-80.0*	-94.0*	.
O=C(NC(=S)NC1CCCCC1)c1ccc(F)cc1	.	3.16µM*	4.47µM*	-12.7	-2.7	-5.4%
O=C(NCCCC(=O)N1CCCCC1)c1ccc(Cl)cc1	.	-1.0%	-5.9%	-2.3	6.2	-0.2%
COc1ccc(N(C(=O)CCl)C(C(=O)NCCc2ccccc2)c2cccs2)cc1 (centres undefined)	5.0%	11.2µM*	?	-1.6	-2.8	.
Cc1nc2ccc(C(=O)N/N=C/c3cc([N+](=O)[O-])ccc3O)cc2[nH]1	4.7%	-8.4%	-11.4%	-92.1*	-92.1*	17.8%
COc1ccc(C(C)NC(=S)NC2CCCC2)cc1OC (centres undefined)	0.2%	?	?	-5.3	-0.6	-12.0%
S=c1[nH]nc(COc2ccc(Cl)cc2)o1	-1.0%	6.31µM*	?	1.9	3.7	-12.7%
CC1CCN(Cc2c(C(=O)N/N=C/c3ccccc3O)nnn2-c2nonc2N)CC1	.	10µM*	7.94µM*	-1.4	-17.3	0.5%
O=C(N[C@@H]1CCC(=O)N(CC[C@H](Sc2ccccc2)c2ccccc2)CC1)OCc1ccccc1	.	24.0%	5.9%	-2.7	3.1	-4.8%
CC(/C=N/n1c(-c2ccccn2)n[nH]c1=S)=C\c1ccccc1	?	3.55µM*	-9.0%	?	?	11.3%
CCOc1cccc(/C=N/NC(=O)c2cc(C3CC3)[nH]n2)c1O	.	2.24µM*	2.82µM*	-86.3*	.	17.9%
COc1cccc(/C=C2\SC(=S)N(CCCC(=O)N3CCCC3)C2=O)c1	.	2.51µM*	-16.8%	-11.7	-2.3	22.0%

Bioassay records from PubChem BioAssay.
